A selection: hits, their analogues and other compounds. The true share with any hit is near 5.2%.
NadD inh: inhibitors of Staphylococcus aureus NadD; inhibition, % at 20 µM; purified NadD enzyme, colorimetric absorbance read-out; 0.78% of 360,000 active; in the data active means inhibition above about 26%
NR3A LBD binder: modulates the human NR3A ligand-binding domain; NR3A LBD differential scanning fluorimetry, Tm shift; 0% = protein alone, 100% = glycine-bound protein; Tm shift relative to glycine control, % at 25 µM; 2.5% of 340,000 active; AID 1259313;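 active means melting temperature shift of at least 10% of the positive control shift, at one fixed dose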
esBAF inh: inhibitors of esBAF chromatin remodeling in mouse ES cells; 2% of 350,000 active; reporter increase, % at 12.5 µM; AID 602393; Bmi1-luciferase knock-in reporter, 24 h; 100% = twice the neutral-well signal; in the data active means activation above about 40%; inconclusive means no clear call, values can overlap the other calls;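 further: 0% = median of the plate's neutral control wells and 100% = double that signal; a rise in the Bmi1 reporter signal indicates esBAF inhibition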
SKN-1 inh: blocks SKN-1 activity in C. elegans | C. elegans VP596 Pgst-4::GFP/RFP ratio, acrylamide-induced, 24 h | inhibition, % at 21.8 µM | 0.49% of 360,000 active | AID 624304;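 active means interference check ratio from 0.5 to 1.5 plus GFP to RFP signal ratio inhibition reaching or exceeding a fixed threshold, cut at about 30% in these data, passing the limit was not always enough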
SMARCA2 activ: SMARCA2 function activation, primary screen. MG213 cells, MMTV-luciferase reporter, dexamethasone, overnight. activation, % at 9.1 µM. 1% of 370,000 active. AID 652017; in the data active means activation above about 7.8%;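 further: 0% = vehicle wells and 100% = reference activator wells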
Vif imaging: HIV Vif inhibition; HEK293T cells, Vif self-association by quenched fluorescence, imaging, 24 h; inhibition, % at 7.49 µM; 0.35% of 340,000 active; AID 602346; in the data active means inhibition above about 50%, passing the limit was not always enough; inconclusive means no clear call, values can overlap the other calls; inactive means below about 31%
Active calls of the source: *; u = inconclusive; x = not tested or not shown.

SMILES	NadD inh	NR3A LBD binder	esBAF inh	SKN-1 inh	SMARCA2 activ	Vif imaging
COc1ccc(NC(=O)N(C)C[C@H]2Oc3c(NC(=O)c4ccc(-c5nccs5)cc4)cccc3C(=O)N([C@@H](C)CO)C[C@H]2C)cc1	x	x	6.4	x	x	x
O=C(Cc1ncc(C(F)(F)F)cc1Cl)NCCc1ccccn1	-1.9	-0.3	x	3.9	7.9*	-2.0
Cc1cccc(N=C2NC(=O)/C(=C/C=C/c3ccco3)S2)c1C	71.8*	0.3	x	0.1	0.2	-0.5
OC[C@@H]1[C@@H](c2ccc(F)cc2)C(c2cccc(Cl)c2)=NN1c1ccccc1	1.6	27.0*	-0.2	8.5	-2.2	-9.0
CO[C@@H]1CN(C)C(=O)c2cc(NC(=O)c3ccccc3)ccc2OC[C@H](C)N(C(=O)C2CC2)C[C@H]1C	x	x	8.0	x	x	x
O=C(O)c1ccc(-n2c(=O)c3ccccc3c3ccccc3c2=O)cc1	6.3	-0.2	x	3.9	0.8	1.9
CCCCCCCCCCS(=O)(=O)N/N=C/c1ccc([N+](=O)[O-])cc1	15.6	30.6*	-1.5	3.3	0.4	-9.1
COc1cc(COCC(O)CN2CCN(CCN3C(=O)c4cccc5cccc(c45)C3=O)CC2)cc(OC)c1OC (centres undefined)	-6.6	-1.3	x	0.2	0.7	-8.8
c1ccc2c(c1)oc1c(Nc3ccc4c(c3)OCO4)ncnc12	-11.0	1.5	43.7*	7.7	-0.2	-16.4
COCC(=O)N1C[C@@H]2[C@H](c3ccccc31)[C@@H](CO)N2Cc1ccccc1	x	x	-0.2	x	x	x
COc1ccccc1-c1cnc2c(c1)C(=O)N([C@@H](C)CO)C[C@@H](C)[C@@H](CN(C)CC1CCOCC1)O2	x	x	-6.4	x	x	x
CCCCCCC(=O)c1c(C)[nH]c(C(=O)OCC)c1C	4.2	-14.0	55.0*	13.5	0.2	-5.5
CC(=O)Nc1ccc2nc(NC(=O)COc3cccc(C)c3)sc2c1	-11.4	11.0*	2.7	-5.8	0.3	-5.9
COc1ccc(NC(=O)Nc2cccc3c2O[C@H](CN(C)Cc2ccc(C(=O)O)cc2)[C@H](C)CN([C@H](C)CO)C3=O)cc1	x	x	0.6	x	x	x
O=C(Nc1ccc2c(c1)Cc1cc([N+](=O)[O-])ccc1-2)C(F)(F)F	2.8	-0.2	41.5*	2.3	-1.2	24.0
COc1ccc2nc(N3CCCC(C(=O)NCCc4ccc(OC)c(OC)c4)C3)sc2c1 (centres undefined)	-6.3	-1.9	53.0*	9.1	1.0	4.5
O=C(Nc1cccc(F)c1)c1cc(S(=O)(=O)NCCC2=CCCCC2)ccc1F	-13.1	22.4*	x	2.8	-7.2	5.1
COc1ccc(NC(=O)c2ccccc2NC(=O)C2CCCCC2C(=O)O)cc1 (centres undefined)	-7.1	-6.7	50.6*	-2.9	3.9	-7.8
Cc1ccccc1C(=O)N/N=C/c1cccc2ccccc12	2.9	-2.7	u	13.0	-0.3	-9.5
O=C(NC1CCCC1)c1cc(-c2cccc(Cl)c2)on1	-9.7	-0.2	78.1*	24.6	4.2	0.5
O=C(COC(=O)/C=C/c1ccccc1)Nc1ccc(Cl)cn1	4.6	0.4	-11.3	7.1	0.5	4.5
COc1ccc(C2C=C(c3ccc(Br)cc3)Nc3nc(N4C(=O)CCC4=O)nn32)cc1 (centres undefined)	11.5	13.2*	-4.9	20.0	-1.2	15.4
C[C@@H]1CN([C@@H](C)CO)C(=O)c2cccc(NC(=O)c3cnccn3)c2O[C@@H]1CN(C)S(=O)(=O)c1cn(C)cn1	x	x	-0.1	x	x	x
Cc1ccc(Nc2nc(-c3ccc(F)cc3)cs2)nc1	1.6	-8.4	76.2*	25.9	0.4	0.1
CCC(C)c1ccc(NC(=O)Nc2cccnc2)cc1 (centres undefined)	-5.0	-2.6	60.7*	10.4	0.3	2.0
SMILES	NadD inh	NR3A LBD binder	esBAF inh	SKN-1 inh	SMARCA2 activ	Vif imaging
COc1ccc2oc(C(=O)OCC(=O)Nc3ccc(N4CCOCC4)cc3)c(C)c2c1	2.1	1.0	x	0.9	-1.5	2.6
O=C(OCc1ccccc1F)c1cc(S(=O)(=O)N2CCCCC2)ccc1N1CCOCC1	-5.1	x	-2.6	1.3	-6.0	-11.6
O=C(NC(=O)c1ccc(Cl)cc1)OC1CCCCC1	-4.9	-6.5	x	0.0	1.1	11.9
C[C@@H]1CN([C@@H](C)CO)C(=O)c2cccc(NC(=O)Nc3ccc(C(F)(F)F)cc3)c2O[C@H]1CN(C)C(=O)NC1CCCCC1	x	x	1.4	x	x	x
COc1ccc(-c2csc(Nc3cccnc3)n2)cc1OC	-1.4	-27.8	24.7	5.4	-0.1	6.0
C[C@@H](NC(=O)C[C@H]1C=C[C@@H](NC(=O)Cc2ccccn2)[C@@H](CO)O1)c1ccccc1	x	x	-3.1	x	x	x
O=C(c1ccccc1F)N1CC[C@@H]2[C@@H](CO)Nc3ccc(C#Cc4ccccc4)cc3[C@@H]21	x	x	1.5	x	x	x

Source: PubChem
